Sampled rows, rich in hits. Any-hit rate of the full collection: about 7.3%.
VACV mCherry inh – qHTS for Stage-Specific Inhibitors of Vaccinia Orthopoxvirus: mCherry Reporter Primary qHTS; Vaccinia virus mCherry reporter infection, fluorescence; Potency, µM (doses to about 36.5 µM), hits mostly inhibitors; actives 0.63% (n = 310,000); AID 720579, 2013; calls by dose curve; tested in A549 cells; further: nearly all actives have a fitted effect of over 35% in size
HCMV antiviral – qHTS Assay for inhibitors of the human cytomegalovirus (HCMV); HFF cells, HCMV-luciferase reporter, 72 h; active compounds read low; activity change, negative = inhibition, % at 57.5 µM; actives 4.5% (n = 410,000); AID 1259415, 2018; in the data active means activity change below about -60%; inconclusive means no clear call, values can overlap the other calls; inactive means above about -39%
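After 16 h attachment at 37C, HFF cells received test compound and HCMV-luciferase (1 PFU/cell); reporter luminescence read 72 h later, data normalized against buffer-only and known inhibitor Salinomycin.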
HCV inhibitor – qHTS Assay for Inhibitors of Hepatitis C Virus (HCV); Huh7.5.1 HCVcc-Cre infection, luciferase reporter, 44 h; Potency, µM (top dose mostly 41.8 µM), most hits filed as inhibitors; actives 3.4% (n = 340,000); active means well fitted inhibition curve with a large enough effect; inconclusive means small, poorly fitted or top-dose-only effect, or another doubt; inactive means no such curve, though single readings can be large or run the other way
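Compounds are dispensed onto cells plated 4 h earlier at 1,000 per well, with HCVcc-Cre virus (about 0.5 moi) added next. Following 44 h of culture, luminescent signal is measured for 15 sec after 15 min with substrate at room temperature.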
FMDV antiviral – High Throughput Screening for Foot and Mouth Disease Virus Antivirals; FMDV antiviral cell-based qHTS; Potency, µM (highest dose often 57.9 µM), usual class: inhibitors; actives 1.2% (n = 410,000); AID 1159524, 2015; calls by dose curve; tested in HEK293T cells; further: read-out not given here; nearly all actives have a fitted effect of over 45% in size
Vaccinia Venus – qHTS for Stage-Specific Inhibitors of Vaccinia Orthopoxvirus: Venus Reporter Primary qHTS; Potency, µM (top dose mostly 36.5 µM), usual class: inhibitors; AID 720580, 2013; actives 0.46% (n = 330,000); Vaccinia virus Venus reporter expression, fluorescence; calls by dose curve; tested in A549 cells; further: nearly all actives have a fitted effect of over 30% in size
Large screens that a line does not name were inactive.

CCOc1cc(C(=O)N(Cc2nc(-c3ccc(C)cc3)no2)C(C)C)cc(OCC)c1OCC	HCMV antiviral -83.0, FMDV antiviral inconclusive (no result: HCV inhibitor)
Cc1cc(C(=O)OCC(=O)N(C)c2ccccc2)ccc1[N+](=O)[O-]	HCMV antiviral -63
CCCNc1c(NS(=O)(=O)c2c(F)c(F)c(F)c(F)c2F)c(=O)oc2ccccc12	VACV mCherry inh 5µM, Vaccinia Venus inconclusive
O=C(Nc1ccc(-c2nc3ccccc3o2)cc1)c1ccc(N2C(=O)C3C4C=CC(C4)C3C2=O)cc1 (centres undefined)	HCV inhibitor 4µM (no result: FMDV antiviral)
CC(=O)c1cn(CCOc2ccccc2C)c2ccccc12	HCV inhibitor 0.79µM, FMDV antiviral inconclusive (no result: VACV mCherry inh, Vaccinia Venus)
Cc1ccc(NC(=O)CN(C)S(=O)(=O)c2cccc3nsnc23)c(C)c1	none (no result: HCV inhibitor)
Oc1ccc(Cl)cc1-c1cc(-c2ccccc2)n[nH]1	VACV mCherry inh inconclusive, HCV inhibitor 10µM, Vaccinia Venus inconclusive
O=C(c1ccc(Cl)c(S(=O)(=O)N2CCCCCC2)c1)N1CCCCC1	none (no result: VACV mCherry inh, Vaccinia Venus)
CCOc1ccc(C2NC(=O)NC(C)=C2C(=O)OCc2ccccc2)cc1 (centres undefined)	FMDV antiviral inconclusive
Cc1ccc(NC(=O)C(Cc2ccccc2)n2cccc2)c(C)c1 (centres undefined)	none (no result: HCV inhibitor)
CCCCc1ccc(C2C3=C(CC(C)(C)CC3=O)NC3=C2C(=O)c2ccccc23)cc1 (centres undefined)	HCMV antiviral -86, HCV inhibitor 13µM, Vaccinia Venus inconclusive
CN(C)S(=O)(=O)c1cccc(NC(=O)CN2C(=O)NC(Cc3c[nH]c4ccccc34)C2=O)c1 (centres undefined)	VACV mCherry inh inconclusive, HCV inhibitor 1.58µM
O=C(CCCc1ccccc1)c1ccc2c(c1)OCCO2	HCMV antiviral -91, FMDV antiviral 7.9µM
COc1ccc(-c2sc(Nc3ccc(F)c(F)c3F)nc2CCC(=O)NN)cc1	VACV mCherry inh inconclusive
O=C(Nc1ccc(Cl)cc1)N1CCSC1=NCc1ccccc1	none
CC(C)N(C(=S)Nc1cc(S(=O)(=O)N2CCOCC2)ccc1Cl)c1ccccc1	none
Cc1ccc(/C=C/c2ccc(N(C)C)cc2)[n+](C)c1	HCMV antiviral -98, HCV inhibitor 3.2µM
O=C(Nc1cc(C(F)(F)F)ccc1N1CCCCC1)c1ccco1	HCMV antiviral inconclusive, HCV inhibitor inconclusive (no result: VACV mCherry inh)
C=C(C)CNC(=S)N/N=C/c1ccco1	VACV mCherry inh inconclusive, HCMV antiviral -61.2
Cc1cc(C)c(C#N)c(Oc2ccc(O)cc2)n1	HCV inhibitor inconclusive
C=Cc1ccc(Cn2c(C(=O)O)c(CNCc3cccs3)c3ccc(C)cc32)cc1	none (no result: HCV inhibitor)
Cc1cccc(C(=O)OCC(=O)c2c(C)[nH]c3ccccc23)c1O	HCV inhibitor inconclusive (no result: VACV mCherry inh, Vaccinia Venus)
CCOC(=O)c1oc2ccc(S(=O)(=O)n3nc(-c4ccc(Br)cc4)cc3N)cc2c1C	VACV mCherry inh inconclusive, Vaccinia Venus inconclusive (no result: HCV inhibitor)
S=c1nc[nH]c2c1ncn2C1CCCC1	none
O=C(c1ccc(-c2ccccc2)c(F)c1)C1CCCN(CCCn2cccn2)C1 (centres undefined)	HCV inhibitor inconclusive (no result: VACV mCherry inh, Vaccinia Venus)
COCCOC(=O)C1=C(C)NC(=O)NC1c1ccc(-c2ccc(F)cc2)o1 (centres undefined)	HCMV antiviral inconclusive
C=CC[C@H](CC(=O)N(CCO)Cc1ccccc1)C(=O)N[C@@H](COC(=O)[C@@H](CC=C)CC(=O)OC(C)(C)C)Cc1c[nH]c2ccccc12	VACV mCherry inh inconclusive, HCV inhibitor inconclusive, FMDV antiviral inconclusive, Vaccinia Venus 11µM
NC(=O)c1ccc(C(=O)N/N=C(/Cc2ccccc2)c2ccccc2)cc1	none (no result: HCMV antiviral)
COc1cc2ccccc2cc1C(=O)Nc1ccc(C)cc1	HCV inhibitor inconclusive (no result: VACV mCherry inh, Vaccinia Venus)
CC(=O)Nc1c(C(=O)Nc2cccc(C)c2)nnn1-c1ccc(C)cc1	HCMV antiviral -62 (no result: HCV inhibitor)
CC1CCCN(S(=O)(=O)c2ccc(C(=O)Nc3ccccc3-c3nc4ccccc4[nH]3)cc2)C1 (centres undefined)	HCV inhibitor inconclusive
CC(=O)n1nc(-c2cccc(C)c2)nc1SCC(=O)Nc1ccccc1	HCMV antiviral -89 (no result: VACV mCherry inh, Vaccinia Venus)
CCCC[n+]1ccn(C2=C([O-])c3ccccc3C(=O)/C2=N\S(=O)(=O)c2ccc(Br)cc2)c1	VACV mCherry inh inconclusive, HCV inhibitor 10µM
O=C(Nc1cc(S(=O)(=O)Nc2ccc(Cl)cc2)ccc1O)c1ccc(S(=O)(=O)N2CCCCCC2)cc1	VACV mCherry inh inconclusive, HCV inhibitor inconclusive
CCN(CCNCC(O)COc1ccccc1C(C)C)c1cccc(C)c1 (centres undefined)	VACV mCherry inh inconclusive, HCV inhibitor 13µM, Vaccinia Venus inconclusive
Cc1cc(OCC(=O)Nc2sc3c(c2C(N)=O)CCCC3)ccc1C(C)C	none (no result: HCV inhibitor)
COc1ccc2nc(N=NC3=C(O)CC(C)(C)CC3=O)sc2c1	VACV mCherry inh inconclusive, HCMV antiviral -95, HCV inhibitor inconclusive
Cc1sc2ncnc(N3CCC(C(=O)N(C)CC(=O)Nc4ccccc4Br)CC3)c2c1C	HCMV antiviral -63, HCV inhibitor inconclusive, FMDV antiviral inconclusive
COc1cccc(-c2nn(C)c3sc(C(=O)NCCCN(C)Cc4ccccc4)cc23)c1	HCV inhibitor inconclusive, Vaccinia Venus inconclusive
COc1ccc(O)c(/C=N/NC(=S)Nc2cccc(S(=O)(=O)N(C)C)c2)c1	VACV mCherry inh 2µM, HCV inhibitor inconclusive, Vaccinia Venus inconclusive
COc1ccc(N2CCN(C(=O)CSc3nc4[nH]ncc4c(=O)n3-c3ccc(Br)cc3)CC2)cc1	VACV mCherry inh inconclusive, HCMV antiviral -63, HCV inhibitor inconclusive
CNC(=S)N/N=C(\C)c1ccc2c(c1)OCCO2	HCV inhibitor inconclusive
FC(F)(F)C1=Nc2cccc3cccc(c23)N1	FMDV antiviral 16µM
N#Cc1c(SCC(=O)O)nc(-c2ccccc2)c2c1CCCC2	none
Cc1ccc(C(=O)Nc2ccc(C)c(S(=O)(=O)Nc3ccccc3Cl)c2)s1	HCMV antiviral inconclusive, HCV inhibitor 10µM
CN(CC1COc2ccccc2O1)c1nc(-c2cccnc2)nc2ccccc12 (centres undefined)	VACV mCherry inh inconclusive, HCV inhibitor 11µM, FMDV antiviral 25µM
CC(=Nc1ccccc1O)c1sc2ccccc2c1O	HCV inhibitor inconclusive (no result: VACV mCherry inh, Vaccinia Venus)
O=C(Nc1ccccc1SCC1CSc2nc3ccccc3c(=O)n21)c1ccccc1 (centres undefined)	HCMV antiviral -70 (no result: VACV mCherry inh)
COc1ccc(OC)c(NC(=O)c2ccc(-c3nc(CSc4ccccc4)c(C)o3)cc2)c1	FMDV antiviral inconclusive (no result: HCV inhibitor)
O=C(Nc1ccc2ccccc2c1)c1cnccn1	none (no result: VACV mCherry inh, Vaccinia Venus)
Nc1cc(-c2ccccc2)nn1S(=O)(=O)c1ccc(F)cc1	VACV mCherry inh 10µM, HCMV antiviral inconclusive, HCV inhibitor 10µM, FMDV antiviral inconclusive, Vaccinia Venus inconclusive
CCc1ccc(NC(=O)CSc2nccn2-c2ccc(OC)cc2)cc1	HCMV antiviral -99.6 (no result: HCV inhibitor)
CC(C)(C)OC(=O)N(CCc1ccccc1)Cc1ccc(OCc2cccc(NC(=O)/C=C/c3ccccc3)c2)cc1	none
O=[N+]([O-])c1ccc(Sc2nnnn2-c2ccccc2)nc1	HCMV antiviral -88.1, HCV inhibitor inconclusive, FMDV antiviral 22.4µM
O=c1[nH][nH]c(-c2ccccc2O)c1C(C[N+](=O)[O-])c1ccc(Br)cc1 (centres undefined)	HCMV antiviral inconclusive, HCV inhibitor inconclusive, FMDV antiviral inconclusive
